Compound activity as filed in PubChem.
Autofluor 339 = intrinsic fluorescence of library compounds, ex339/em460 – biochemical, MLSMR library, data from DPM-DC assay, artefact control, profiling panel. compound autofluorescence, ex339/em460 nm, NADH buffer; hits give high values; 1 = no-compound wells, NADH background. fluorescence fold increase at 10 µM. 5.5% of 65,000 active. AID 709;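 active = at 10 µM, mean starting fluorescence two-fold or more over control wells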;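 also: signal is the first read of a kinetic run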
PMK inhibit = inhibitors of Streptococcus pneumoniae phosphomevalonate kinase | inhibition, % at 10 µM | AID 539 | 0.49% of 65,000 active | purified PMK, PK/LDH-coupled NADH absorbance 340 nm;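 active = top-ranked compounds by inhibition in the single 10 µM screen, taking a fixed number of the strongest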
NADH coupling = blocks coupling enzymes of NAD/NADH assays; IC50, µM (titrated, usually from 10 µM); AID 774; 0.02% of 65,000 active; coupled PK/LDH NADH assays, four targets;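 active = single-dose screening hits from any of four coupled enzyme assays that gave an IC50 when retested across doses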;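 also: the DPM-DC format reads NADH fluorescence rather than 340 nm absorbance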
Spn MK inh = blocks S. pneumoniae mevalonate kinase. purified MK, PK/LDH-coupled NADH absorbance 340 nm. inhibition, % at 10 µM. 0.48% of 65,000 active;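 active = ranked among the strongest by inhibition in the single 10 µM screen, a fixed top-ranked set picked for dose follow-up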
Spn DPM-DC inh = blocks S. pneumoniae diphosphomevalonate decarboxylase | purified DPM-DC, PK/LDH coupled NADH fluorescence | calls only at 10 µM | 0.49% of 65,000 active | AID 556;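 active = the 320 compounds with the highest percent inhibition in the single-dose primary screen, excluding strongly autofluorescent ones, cut at about 32% in these data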;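 also: kinetic rate of NADH fluorescence loss reporting ADP formed by the decarboxylase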
A340 absorber = absorbance at 340 nm; compound absorbance at 340 nm, fold over control; fold change at 10 µM; 65,000 tested, under 10 active;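 active = at 10 µM dose, initial 340 nm absorbance at least 2 fold that of control wells; inactive = change under 2 fold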;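 also: initial absorbance extrapolated from kinetic A340 decline of NADH oxidation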
Each line names hits and unclear results; the compound was inactive in the other large screens; [ ] = dose if it differs, or a comment. Compounds with a hit are over-represented: about 6.8% of the library has one in this group of screens.

COc1ccc(-c2nnc3sc(-c4ccco4)nn23)cc1OC	none
CCCC(C)C1C(C#N)=C(N)Oc2cc(C)oc(=O)c21 (stereo not drawn)	none
COCCNC(=O)c1c[nH]c2ccc(S(=O)(=O)N3CCC4(CC3)OCCO4)cc2c1=O	Autofluor 339 2.1 (not shown: Spn DPM-DC inh)
O=C(C1CCCN1S(=O)(=O)c1ccc(Cl)c(Cl)c1)N1CCCCC1 (stereo not drawn)	none
CC(C)(C)c1cc(=O)n2c(C#N)c(C#N)nc2[nH]1	Autofluor 339 5 (not shown: Spn DPM-DC inh)
CCOC(=O)CNC(=O)c1sc2nc(C)cc(C)c2c1N	Autofluor 339 3.87 (not shown: Spn DPM-DC inh)
COC(=O)c1sc2ccccc2c1C(=O)OC	none
Cc1ccc2[nH]c(=O)c3cc(C(=O)N4CCN(C(=O)c5ccco5)CC4)sc3c2c1	Autofluor 339 2.03 (not shown: Spn DPM-DC inh)
CC(C)Oc1ccc(/C(O)=C2/C(=O)C(=O)N(CCCN3CCOCC3)C2c2ccncc2)cc1 (stereo not drawn)	none
Cc1cc(N2CCN(C3CCCC3)CC2)n2c(nc3ccccc32)c1C#N	Autofluor 339 2.5 (not shown: Spn DPM-DC inh)
Cc1cc(N)n2ncc(-c3cccc(Br)c3)c2n1	Autofluor 339 2.2 (not shown: Spn DPM-DC inh)
COC(=O)C1=CNC=C(C(=O)OC)C1c1ccc(Cl)cc1	Autofluor 339 3.8 (not shown: Spn DPM-DC inh)
CCOc1ccc2nc(NCCNC(=O)CC)c(C#N)cc2c1	Autofluor 339 3.8 (not shown: Spn DPM-DC inh)
COc1ccc(S(=O)(=O)Nc2ccccc2C(=O)NCc2ccco2)cc1	Autofluor 339 3.6 (not shown: Spn DPM-DC inh)
CN1CCN(Cc2cc(=O)oc3cc4c(cc23)CCC4)CC1	none
N#Cc1ccccc1OCC(=O)Nc1c(C(=O)C2CC2)oc2ccccc12	Autofluor 339 2.62
O=C1CC(N2CCN(c3nc4ccccc4s3)CC2)C(=O)N1Cc1cccs1 (stereo not drawn)	none
Cc1c(C)c2cc(Cl)c(O)c(CN3CCN(C)CC3)c2oc1=O	Autofluor 339 2.3 (not shown: Spn DPM-DC inh)
CC(C)Oc1ccc(N2CC(C(=O)Nc3ccc4c(c3)OCO4)CC2=O)cc1 (stereo not drawn)	none
CCCCn1c(SCc2cc(=O)n3ccsc3n2)nc2cc(C(=O)OC)ccc2c1=O	none
COc1c(C)cccc1C(=O)Nc1cc(-c2nn3c(C)nnc3s2)ccc1C	none
CCOC(=O)CNC(=O)CSc1nnc(-c2ccccc2OC)n1CC	none
CCCCCCc1cc2cc(C(=O)NC)c(=N)oc2cc1O	Autofluor 339 2.3 (not shown: Spn DPM-DC inh)
O=c1cc(-c2ccco2)oc2ccc(Cl)cc12	Autofluor 339 2.4 (not shown: Spn DPM-DC inh)
COC(=O)c1c(-c2ccccc2)csc1NC(=O)c1ccco1	Autofluor 339 4.9 (not shown: Spn DPM-DC inh)
COc1cc(OC)cc(-c2cc3nc4c(c(N5CCN(c6ncccn6)CC5)n3n2)CCCC4)c1	Autofluor 339 3.8
Cn1c(C(=O)N2CCN(c3ccccn3)CC2)cc2c(=O)n(C)c3ccccc3c21	none
COc1cccc(C(=O)N2CCN(Cc3ccc4c(c3)OCO4)CC2)c1OC	none
Cn1c2ccc(F)cc2c2ncn(CCN3CCOCC3)c(=O)c21	none
CCN(CC)C(=O)CSc1nc(C)cc(-c2cccs2)c1C#N	none
COc1ccc(-c2cn3c(C)c(C(=O)N4CCN(c5ccc(OC)cc5)CC4)sc3n2)cc1	none
O=c1[nH]c2cc3c(cc2cc1C(c1nnnn1Cc1ccccc1)N1CCN2CCCC2C1)OCCO3 (stereo not drawn)	Autofluor 339 4.7 (not shown: Spn DPM-DC inh)
CCC(CO)NCc1ccc2c(c1)n(C)c(=O)n2C (stereo not drawn)	none
CC1CN(S(=O)(=O)c2ccc(Cl)c(C(F)(F)F)c2)CC(C)O1 (stereo not drawn)	none
O=C(NCCn1ccc2ccccc21)c1ccc2c(c1)OCO2	Autofluor 339 2.1 (not shown: Spn DPM-DC inh)
CCNc1nc(NC(C)C)nc(Nn2cnnc2)n1	none
COc1nc(-c2ccc(C)cc2)ccc1-c1noc(-c2cccnc2)n1	Autofluor 339 3.5 (not shown: Spn DPM-DC inh)
COc1ccc(NC(=O)CCN2C(=O)C3CC=C(Cl)CC3C2=O)cc1 (stereo not drawn)	none
CCOC(=O)C1CCN(C(=O)c2cc3cc4cc(OC)ccc4nc3o2)CC1	Autofluor 339 5.12 (not shown: Spn DPM-DC inh)
Cc1ccc2cc(C(c3nnnn3C(C)(C)C)N3CCCC3)c(=O)[nH]c2c1C (stereo not drawn)	none
Cc1nc2nc(C)c(CCC(=O)N3CCOCC3)c(C)n2n1	Spn DPM-DC inh active
CCN(CC)c1nc2ccccc2nc1C(C#N)C(=O)NCCCOC (stereo not drawn)	Autofluor 339 2.42
COc1cccc(Cn2c(N)c(C#N)c3nc4ccccc4nc32)c1OC	Autofluor 339 3.4 (not shown: Spn DPM-DC inh)
CCOc1ccc(S(=O)(=O)NCC2CCCO2)c2cccnc12 (stereo not drawn)	Autofluor 339 2.2
COc1ccc2nc(N3CCC(C)CC3)c(C#N)cc2c1	none
COc1cc2c(cc1NC(=O)c1ccc3c(c1)OCO3)oc1ccccc12	Autofluor 339 3.04, Spn DPM-DC inh active
CCCCCn1c(SCC#N)nc2cc(C(=O)NCC3CCCO3)ccc2c1=O (stereo not drawn)	Spn DPM-DC inh active
COc1ccc(NC(=O)C2CCCCN2CC(=O)OCc2ccccc2)cc1OC (stereo not drawn)	none
CC(C)OC(=O)C1C(=O)CC(C)(O)C(C(=O)OC(C)C)C1c1cccnc1 (stereo not drawn)	PMK inhibit 27
O=C(CSc1nnnn1Cc1ccccc1)NCCc1ccccc1	Spn DPM-DC inh active
Cc1ccc2[nH]c(=O)c(-c3noc(-c4ccncc4)n3)cc2c1	none
COc1ccccc1NC(=O)c1c(NC(=O)c2ccco2)sc2c1CCC2	Autofluor 339 2.3 (not shown: Spn DPM-DC inh)
COc1ccc(NC(=O)c2oc3cc(C)c(C)cc3c2C)c(OC)c1	Autofluor 339 3.8 (not shown: Spn DPM-DC inh)
O=C(O)c1c[nH]c2ccc(S(=O)(=O)N3CCN(c4ccc(F)cc4)CC3)cc2c1=O	none
CCOC(=O)c1c(N)n(CCOC(=O)c2cccs2)c2nc3ccccc3nc12	Autofluor 339 3.68 (not shown: Spn DPM-DC inh)
CN(C(=O)c1cccc(C#N)c1)c1nnc(-c2ccccn2)s1	Autofluor 339 2.1
Cc1nn(C)cc1CN(C)C(=O)c1cc2nc(-c3ccco3)cc(C(F)(F)F)n2n1	Autofluor 339 2.7
O=C(Cn1cnc2ccccc2c1=O)NCCC(=O)N1CCN(c2ccccc2)CC1	none
CCOC(=O)c1c(NC(=O)c2ccco2)sc2c1CCCC2	Autofluor 339 2.1 (not shown: Spn DPM-DC inh)
CCc1ccc(Nc2oc(C)cc(=O)c2C(C)=O)cc1	none
CCOc1ccc(-n2c(=O)c3c(C)c(C)sc3n(CC(=O)NCc3ccco3)c2=O)cc1	none
CCCn1c(SCC(N)=O)nc2c(c1=O)C1(CCCC1)Cc1ccccc1-2	none
CCCOC(=O)c1cc(=O)[nH]c2ccccc12	Autofluor 339 2.3
CCOC(=O)c1cccc(NC(=O)c2cnccn2)c1	none
CC1CCCN(c2oc(-c3cccc4ccccc34)nc2C#N)C1 (stereo not drawn)	Autofluor 339 3.8 (not shown: Spn DPM-DC inh)
CCC(=O)N1CCN=C1SCc1ccc(Cl)cc1	none
Cn1nnnc1SCC(=O)N1CCN(c2cccc(Cl)c2)CC1	none
